This passage reports IC50 results from PubChem BioAssay AID1117362 (Southern Research Institute, 2015).

The campaign covered roughly 3,600 compounds. About 100 (2.8%) were called active.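 Rule for the calls: active = inhibition above 30% at one or more concentrations, seen consistently on every test date; inconclusive = results that disagree between repeat test dates; inactive = the rest.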 These entries were drawn from the full list.

The test in a line: GST-antibody interaction or FRET quenching – biochemical, TR-FRET, artefact control for Vif-APOBEC3G degradation inhibitor project, dose response (AID 1117362).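 Note: biotinylated GST protein used in place of GST-Vif 1-94 and biotin-A3G peptide; detects fluorescence quenchers or blockers of GST binding to anti-GST antibody.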 The note with it: TR-FRET counter screen, biotin-GST/anti-GST signal; series mostly up to 100 µM. A general note: Time-resolved FRET reads energy transfer from a long-lived donor to a nearby acceptor.
For `CCOC(=O)c1c(C)oc2c1c(C=NCc1ccccn1)c(O)c1ccccc12`, the IC50 entry is “inactive”.
Consider `O=C(C1CCCN1S(=O)(=O)c1cccc2cccnc12)N1CCN(c2ccccc2)CC1` (configuration not stated), for which the IC50 entry is “inactive”.
The value for `CCOC(=O)c1sc2nc(CC(=O)OC)nc(NCc3ccco3)c2c1C` was “inactive”; that for `C=CCN=c1scc(-c2ccco2)n1/N=C/c1ccc(O)c(O)c1O` was “inactive”.
In the case of `O=C(N/N=C/c1cn(Cc2cccc(F)c2)c2ccccc12)c1cc(O)cc(O)c1`, the IC50 result is “inactive”.
For `COCc1cc(C)nc(NCCO)c1C#N` the value was “inactive”; for `O/N=C1\CCC\C1=C/c1ccco1`, “inactive”; for `CC1=C(C(=O)Nc2ccccc2F)C(c2ccsc2)C2=C(CC(c3ccccc3)CC2=O)N1` (configuration not stated), “inactive”.
For `COc1cc(CC(=O)OCC(=O)Nc2cccc([N+](=O)[O-])c2)cc(OC)c1OC` the value was “inactive”.
For `CCOC(=O)C1CCN(C(=O)COc2ccc(S(=O)(=O)NC(C)C)cc2)CC1` the value was “inactive”; for `COc1ccc2c(c1)c(=O)oc1cc(OCC(=O)N3CCC(C)CC3)ccc12`, “inactive”; for `O=S(=O)(Nc1nccs1)c1ccc(Nc2nnc(-c3ccccc3)c3ccccc23)cc1`, “inactive”.
With `Cc1ccc(C)c(-n2c(Cc3cc(=O)[nH]c(=O)[nH]3)nnc2SC(C)C)c1`, the IC50 entry was “inactive”.
The value for `N#CC1=C(N)OC2=C(CCC/C2=C/c2ccoc2)C1c1ccoc1` (configuration not stated) was “inactive”.
For `Clc1ccc(OCc2nn3c(-c4ccco4)nnc3s2)c(Cl)c1` the value was “inactive”; for `C=CC(=O)N1C/C(=C/c2ccc(F)cc2)C(=O)/C(=C\c2ccc(F)cc2)C1`, “inactive”.
For the compound `COc1ccc(NC(=S)NCCc2ccccc2OC)c(OC)c1`, the IC50 entry was “inactive”.
The value for `Oc1ccc2ccccc2c1C1Nc2cccc3cccc(c23)N1` was “inactive”; that for `COc1ccc2[nH]c3c4c(ccc3c2c1)C(=O)C=CC4=O` was “inactive”; that for `O=C(Nc1ccccc1)C1=C(O)CC(c2ccco2)CC1=Nc1ccccc1` (configuration not stated) was “inactive”.
The value for `CN(C)c1ccc(NC(=O)CSc2nc3ccccc3c(=O)n2C2CCCCC2)cc1` was “inactive”; that for `CC(C)CC(=O)Nc1nnc(-c2ccco2)s1` was “inactive”; that for `O=C(O)c1ccc(Cl)c2c1C1C=CCC1C(c1ccccn1)N2` (configuration not stated) was “inactive”.
With `C(=C\c1ccco1)/C=N/n1cnnc1`, the IC50 entry was “inactive”.
Consider `CCOC(=O)c1cc2cc(F)ccc2nc1C`, for which the IC50 entry was “inactive”.
On to `CCOc1ccc(Nc2nc3ccccc3n3nnnc23)cc1`, for which the IC50 entry is “inactive”.
`O=C(c1cc(-c2ccco2)on1)N1CCN(c2ccccc2)CC1`: the IC50 entry was “inactive”.
As to `CN(CC(=O)Nc1cccc(F)c1)C(=O)c1cccc(-n2cccc2)c1`, the IC50 entry was “inactive”.
The value for `CNC(=O)[C@@H]1C[C@H]1[C@@H](NC(=O)OCc1ccccc1)c1ccccc1` was “inactive”; that for `Cc1onc(-c2c(F)cccc2Cl)c1C(=O)Nc1nnc(C2CC2)s1` was “inactive”.
Consider `COc1ccc(C2=CC(c3ccc(Cl)cc3)n3cnnc3N2)cc1OC` (configuration not stated), for which the IC50 entry was “inactive”.
For `COC(=O)CCCC(=O)Nc1c(F)c(F)c(F)c(F)c1F` the value was “inactive”; for `Cc1cc(C(=O)CSc2nnnn2C)c(C)n1CCc1ccc(Cl)cc1`, “inactive”; for `COc1cc(C(=O)NCC(c2ccco2)N2CCCC2)ccc1OCc1c(C)noc1C` (configuration not stated), “inactive”.
The value for `CCc1c(C)sc(NC(=O)c2cc(-c3ccco3)on2)c1C#N` was “inactive”; that for `CC(=C/c1ccco1)/C=N/NC(=O)Cc1cccn1C` was “inactive”; that for `Cc1ccc(C2SCC(=O)N2Cc2cn3ccsc3n2)o1` (configuration not stated) was “inactive”.
For `COC(=O)C1=C(C)NC(=O)/C1=C\c1cc(C)n(-c2ccccc2C)c1C`, the IC50 entry is “inactive”.
The value for `COc1ccc(OC)c(C2C(C(=O)Nc3ccc(F)cc3)=C(C)Nc3nc(CCCO)nn32)c1` (configuration not stated) was “inactive”; that for `COC(=O)C1=C(C)NC(=O)/C1=C\c1cccs1` was “inactive”; that for `COc1cccc(C(C#N)N2CCCCC2)c1O` (configuration not stated) was “inactive”.
For `Cc1cccc(C)c1NC(=O)CSc1nnc(-c2ccco2)c(-c2ccco2)n1` the value was “inactive”.
Take `Cc1occc1-c1nnc(SCC(=O)N2CCN(c3ccccc3)CC2)n1C`: the IC50 entry is “inactive”.
For the compound `CC(=O)Nc1ccc(NC(=O)C(C)OC(=O)CC23CC4CC(CC(Br)(C4)C2)C3)cc1` (configuration not stated), the IC50 result was “inactive”.
For `O=C(NCc1ccccn1)c1coc(=O)c(Br)c1` the value was “inactive”; for `COC(=O)COc1ccc(S(=O)(=O)Nc2cc(OC)ccc2OC)cc1`, “inactive”; for `O=C(COC(=O)/C=C/c1ccco1)Nc1ncc(C(F)(F)F)cc1Cl`, “inactive”.
`CNc1ccccc(-c2ccc3cc4c(cc3n2)OCO4)c1=O`: the IC50 entry is “inactive”.
For `COc1cccc(CNC(=O)CCNS(=O)(=O)c2cccs2)c1` the value was “inactive”; for `Cc1ccccc1NC(=O)c1c(C)[nH]c(=S)c(C#N)c1-c1ccco1`, “inactive”.
For the compound `Cc1ccc(CCC(=O)Nc2ccc(S(N)(=O)=O)cc2)o1`, the IC50 entry is “inactive”.
The value for `CCn1c(SCC(=O)Nc2cc(C)on2)nnc1-c1cccnc1` was “inactive”.
For `COC(=O)C1=C(N)OC2=C(C(=O)CCC2)C1c1cccs1` (configuration not stated) the value was “inactive”; for `Cc1nc2ncccn2c1-c1csc(NCc2ccco2)n1`, “inactive”.
For `CC(=O)Nc1ccc(S(=O)(=O)NCCSCc2ccco2)cc1`, the IC50 entry was “inactive”.
For `CN(C)C(=O)c1nc2ccc(Cl)cn2c1CN1CCCC(OCc2ccccc2)C1` (configuration not stated) the value was “inactive”; for `CC(C)(C)OC(=O)N(Cc1ccccc1)Cc1cccc(OCc2cccc(NC(=O)c3ccccc3)c2)c1`, “inactive”.
The value for `Cn1nc(-c2ccc(Cl)cc2)c2cc(C(=O)N3CCN(c4ccccc4)CC3)sc21` was “inactive”.
Take `C/C(N)=C(/C#N)C(=O)CSc1nnc(NC(C)C)s1`: the IC50 result was “inactive”.
In the case of `C=C(C)C(=O)Nc1cccc(C2=NOC3(C2)C[C@@H](C(N)=O)N(C(=O)CC(c2ccccc2)c2ccccc2)C3)c1` (some centres not stated), the IC50 result is “inactive”.
For `CCOC(=O)c1cnn2c(N)c(C#N)nnc12` the value was “inactive”; for `CC(=O)C1=C(C)NC(C)=C(C(C)=O)C1c1cccs1`, “inactive”.
Regarding `CCOC1(OCC)N=C(N)C2(C#N)C(c3cccc(OC)c3OC)C12C#N` (configuration not stated), the IC50 entry was “inactive”.
Turning to `CN1CCc2nc3ccc(Cl)cc3c(-c3ccccc3Cl)c2C1`, the IC50 entry is “inactive”.
The value for `COC(C(=O)C(O)C(C)O)C1Cc2cc3cc(OC4CC(OC5CC(O)C(O)C(C)O5)C(O)C(C)O4)c(C)c(O)c3c(O)c2C(=O)C1OC1CC(OC2CC(OC3CC(O)C(OC)C(C)O3)C(O)C(C)O2)C(O)C(C)O1` (configuration not stated) was “inactive”; that for `CC(C)n1c(=NC(=O)c2ccco2)c(C#N)cc2c(=O)n3ccccc3cc21` was “inactive”; that for `O=[N+]([O-])c1c(NCCCO)cc(SCc2ccco2)c2nonc12` was “inactive”.

In general, IC50 refers to the concentration that inhibits the measured activity by half.
